Reference: PubChem BioAssay (EPA / NIEHS)
Where “and” joins values, the source holds several entries; their conditions need not be identical. Identical values can stand only once. Results filed as inconclusive are left out. More than one record can exist for a structure, and the calls need not agree. Calls of active or inactive are those of the source. Rule for the calls: active = hit-call score of the fitted dose curve at least 0.9, where 1 is the maximum; inconclusive = response in the unintended direction; inactive = score below 0.9.

test: ATG_XTT_Cytotoxicity: Cytotoxicity Assessment in the Attagene TRANS-FACTORIAL HepG2 Assay (AID 2283584);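 for AC50: XTT signal for cell number as viability in transfected HepG2 cells; cells exposed to compound for 24 h before reading; active means loss of viability signal versus DMSO baseline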
Procedure, shortened: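 HepG2 cells transiently transfected with GAL4-UAS multiple reporter units, dosed 24 h; cytotoxicity read by XTT as loss of signal versus DMSO baseline.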

| SMILES | outcome | AC50 |
| --- | --- | --- |
| CCOCCOC(C)=O | inactive |  |
| Oc1ccc(C(c2ccc(O)cc2)(C(F)(F)F)C(F)(F)F)cc1 | inactive | 60.9 µM (active) and 100 µM (active) |
| CCCCCCOC(=O)c1ccccc1C(=O)OCCCCCC | inactive |  |
| O=S(=O)(O)C(F)(F)C(F)(F)C(F)(F)C(F)(F)F | inactive |  |
| CCCCCCCCCC[N+](C)(C)CCCCCCCCCC |  | 18.5 µM (active) |
| CCC(=O)O[C@H]1CC[C@H]2[C@@H]3CCC4=CC(=O)CC[C@]4(C)[C@H]3CC[C@]12C | inactive |  |
| CC(C)(O)C(=O)Nc1ccc([N+](=O)[O-])c(C(F)(F)F)c1 | inactive |  |
| CO/C=C(/C(=O)OC)c1ccccc1COc1cccc(C(F)(F)F)n1 | inactive |  |
| CC(c1ccc(O)cc1)(c1ccc(O)cc1)c1ccc(O)cc1 | inactive |  |
| CN(C)CCO | inactive |  |
| CC1=C2C[C@H]3[C@@H](CC=C4C[C@@H](O)CC[C@@]43C)[C@@H]2CC[C@]12O[C@@H]1C[C@H](C)CN[C@H]1[C@H]2C | inactive |  |
| Cc1cc(O)ccc1Cl | inactive |  |
| Nn1cnnc1 | inactive |  |
| O=C(O)C(F)(F)C(F)(F)C(F)(F)C(F)(F)C(F)(F)C(F)(F)C(F)(F)C(F)(F)F | inactive |  |
| Cc1cccc(C)c1N | inactive |  |
| O=C(NC(=O)c1c(F)cccc1F)Nc1cc(Cl)c(OC(F)(F)C(F)F)c(Cl)c1 | inactive |  |
| CCOP(=S)(OCC)SCSC(C)(C)C | inactive |  |
| CCCCCCCCCc1ccc(O)cc1 | inactive | 151 µM (active) |
| Cc1cccc([N+](=O)[O-])c1 | inactive |  |
| CC(C)(c1ccccc1)c1ccc(O)cc1 | inactive |  |
| c1cc2ccc3cccc4ccc(c1)c2c34 | inactive |  |
| ClC1=C(Cl)[C@]2(Cl)[C@@H]3[C@@H]4C[C@@H]([C@H]5O[C@@H]45)[C@@H]3[C@@]1(Cl)C2(Cl)Cl | inactive |  |
| C[C@]12CCC(=O)C=C1CC[C@@H]1[C@@H]2CC[C@@]2(C)[C@H]1CC[C@]2(C)O | inactive |  |
| Clc1ccc(C(Cl)(Cl)Cl)cc1 | inactive |  |
| CCCCCCCCOC(=O)c1ccccc1C(=O)OCCCCCCCC | inactive |  |
| ClC(Cl)=C(c1ccc(Cl)cc1)c1ccc(Cl)cc1 | inactive |  |
| O=S(=O)(O)C(F)(F)C(F)(F)C(F)(F)C(F)(F)C(F)(F)C(F)(F)F | inactive |  |
| C[C@]12CCC(=O)C=C1CC[C@@H]1[C@@H]2CC[C@]2(C)C(=O)CC[C@@H]12 | inactive |  |
| CCOC(=O)C(O)(c1ccc(Cl)cc1)c1ccc(Cl)cc1 | inactive |  |

test: TOX21_p53_BLA_p2_viability: Viability Assessment in the Tox21 HCT-116 p53 Agonism Beta-lactamase Assay, Phase 2 (AID 2283591);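 note: compound exposure lasted 16 h at 37 °C; actives lower the ATP signal meaning cytotoxicity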
Procedure, shortened: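 Cytotoxicity readout: CellTiter-Glo ATP luminescence, 30 min at room temperature, after the beta-lactamase read. Cells were HCT116 exposed 16 h at 37C to compounds pin-transferred at 217-fold dilution from DMSO stocks.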

| SMILES | outcome | AC50 |
| --- | --- | --- |
| C=CC(N)=O | inactive |  |
| CCOCCOC(C)=O | inactive |  |
| Oc1ccc(C(c2ccc(O)cc2)(C(F)(F)F)C(F)(F)F)cc1 | inactive | 65.1 µM (active) |
| O=S(=O)(O)C(F)(F)C(F)(F)C(F)(F)C(F)(F)F | inactive |  |
| CCCCCCCCCC[N+](C)(C)CCCCCCCCCC |  | 36.4 µM (active) and 33.1 µM (active) |
| CCC(=O)O[C@H]1CC[C@H]2[C@@H]3CCC4=CC(=O)CC[C@]4(C)[C@H]3CC[C@]12C | inactive | 70.4 µM (active) |
| CC(C)(O)C(=O)Nc1ccc([N+](=O)[O-])c(C(F)(F)F)c1 | inactive |  |
| CO/C=C(/C(=O)OC)c1ccccc1COc1cccc(C(F)(F)F)n1 | inactive |  |
| CC(c1ccc(O)cc1)(c1ccc(O)cc1)c1ccc(O)cc1 |  | 33.4 µM (active) |
| CN(C)CCO | inactive |  |
| CC1=C2C[C@H]3[C@@H](CC=C4C[C@@H](O)CC[C@@]43C)[C@@H]2CC[C@]12O[C@@H]1C[C@H](C)CN[C@H]1[C@H]2C | inactive |  |
| Cc1cc(O)ccc1Cl | inactive |  |
| Nn1cnnc1 | inactive |  |
| O=C(O)C(F)(F)C(F)(F)C(F)(F)C(F)(F)C(F)(F)C(F)(F)C(F)(F)C(F)(F)F |  | 85.3 µM (active) |
| O=C(NC(=O)c1c(F)cccc1F)Nc1cc(Cl)c(OC(F)(F)C(F)F)c(Cl)c1 | inactive |  |
| O=C(NC(=O)c1cc(F)c(F)cc1Cl)Nc1cc(F)ccc1N1CCC(C(=O)O)CC1 | inactive |  |
| CCOP(=S)(OCC)SCSC(C)(C)C | inactive |  |
| CCCCCCCCCc1ccc(O)cc1 | inactive |  |
| Cc1cccc([N+](=O)[O-])c1 | inactive |  |
| CC(C)(c1ccccc1)c1ccc(O)cc1 | inactive | 80.1 µM (active) |
| c1cc2ccc3cccc4ccc(c1)c2c34 | inactive |  |
| ClC1=C(Cl)[C@]2(Cl)[C@@H]3[C@@H]4C[C@@H]([C@H]5O[C@@H]45)[C@@H]3[C@@]1(Cl)C2(Cl)Cl | inactive |  |
| C[C@]12CCC(=O)C=C1CC[C@@H]1[C@@H]2CC[C@@]2(C)[C@H]1CC[C@]2(C)O | inactive |  |
| Clc1ccc(C(Cl)(Cl)Cl)cc1 | inactive |  |
| CCCCCCCCOC(=O)c1ccccc1C(=O)OCCCCCCCC | inactive |  |
| ClC(Cl)=C(c1ccc(Cl)cc1)c1ccc(Cl)cc1 | inactive | 55.6 µM (active) |
| Nc1ccc(-c2ccc(N)cc2)cc1 | inactive |  |
| C[C@]12CCC(=O)C=C1CC[C@@H]1[C@@H]2CC[C@]2(C)C(=O)CC[C@@H]12 | inactive |  |
| CCOC(=O)C(O)(c1ccc(Cl)cc1)c1ccc(Cl)cc1 |  | 67.1 µM (active) and 17.8 µM (active) |
